The values that follow come from the supplement of paper PMC4166925.

± gives the standard deviation of the averaged measurements. The full ranking holds about 33,000 sequences; the median of “E-score (dimensionless, -0.5 to 0.5)” is about -0.046, and the highest 2% start at about 0.36. For the sample, the highest values were picked, then their nearest neighbours and some sequences at random.

This experiment concerns T1, SpTbr T-box DNA-binding domain (GST fusion).
T1 sequence: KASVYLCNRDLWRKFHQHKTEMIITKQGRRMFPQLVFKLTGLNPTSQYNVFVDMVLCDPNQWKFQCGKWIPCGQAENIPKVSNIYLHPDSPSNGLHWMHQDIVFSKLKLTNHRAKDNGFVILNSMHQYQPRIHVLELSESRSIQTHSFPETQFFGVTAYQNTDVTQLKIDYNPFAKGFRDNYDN
Kind of experiment: PBM E-score of 8-mer (E-score (dimensionless, -0.5 to 0.5)); Tbr is Tbrain of the sea star Patiria miniata (Pm) or the sea urchin Strongylocentrotus purpuratus (Sp); higher = stronger binding preference. Particulars: the construct has about 5 more residues each side. Summed up:
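Expression of GST-fused Tbr T-box DNA-binding domains, each holding the full T-box plus roughly five flanking residues, was carried out in BL21 E. coli at 20 °C, with purification by glutathione affinity chromatography. Universal Agilent arrays made double-stranded by primer extension were incubated with the protein at 200 nM in PBS (pH 7.5), then scanned and quantified. All ungapped 8-mers were scored from probe intensities, and each received an enrichment E-score from the Universal PBM Analysis Suite, averaged over duplicate arrays.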
For AGACTGCG, the “PBM E-score of 8-mer” value came to 0.0627 ± 0.0045.
On to CCGTTAGG, for which the “PBM E-score of 8-mer” value was 0.0143 ± 0.029.
As for CTGCCAAG, the “PBM E-score of 8-mer” value was 0.105 ± 0.03.
The same measure for TCGTGACA: 0.325 ± 0.0037.
In the case of GTGTGATA, the “PBM E-score of 8-mer” value came out at 0.459 ± 0.0047.
As to CACCTTCA, the “PBM E-score of 8-mer” value turned out to be 0.412 ± 0.0047.
Take ATGTGTGG: the “PBM E-score of 8-mer” value came to 0.356 ± 0.007.
The same measure for AACACGAT: 0.291 ± 0.022; for CGCGCGGC: 0.208 ± 0.04; for CACAGGGG: 0.0864 ± 0.031.
Consider AAGTGGGA, for which the “PBM E-score of 8-mer” value is 0.238 ± 0.037.
The same measure for CTCCAAAC: -0.0591 ± 0.11.
To AACACCCC belongs 0.39126 ± 9.9e-05; to CTGCGAGA, 0.185 ± 0.0098.
As to TAAGAGCA, the “PBM E-score of 8-mer” value was -0.252 ± 0.049.
Take ACCTCCCT: the “PBM E-score of 8-mer” value was 0.00833 ± 0.034.
As for AGTGAGAT, the “PBM E-score of 8-mer” value came to 0.287 ± 0.033.
On to CTTTTCGA, for which the “PBM E-score of 8-mer” value is -0.087 ± 0.018.
For CAACACCA, the “PBM E-score of 8-mer” value amounted to 0.37255 ± 7.8e-05.
For the sequence ATGATGAA, the “PBM E-score of 8-mer” value worked out at -0.154 ± 0.044.
The same measure for ACCAGCTA: -0.0508 ± 0.0037; for AACACATC: 0.375 ± 0.012; for ATAGAGTC: -0.206 ± 0.0048.
For TACACCAA, the “PBM E-score of 8-mer” value was found to be 0.0641 ± 0.095.
To CGTCTACA belongs 0.0944 ± 0.046; to AAAGTGAC, 0.367 ± 0.032; to ACTTCACG, 0.312 ± 0.018.
As for ATGTTGGA, the “PBM E-score of 8-mer” value was -0.0349 ± 0.065.
To AATAGATG belongs 0.0328 ± 0.094; to AGGCATTG, -0.17 ± 0.042; to CACCACAC, 0.3556 ± 0.0015.
For AGTTGTCC, the “PBM E-score of 8-mer” value is -0.136 ± 0.07.
Regarding AGTGTTAT, the “PBM E-score of 8-mer” value is 0.372 ± 0.045.
For ACACGTGG, the “PBM E-score of 8-mer” value is 0.299 ± 0.02.
Take ATGCGACA: the “PBM E-score of 8-mer” value turned out to be 0.285 ± 0.0073.
Turning to ATTCTACA, the “PBM E-score of 8-mer” value was -0.0365 ± 0.019.
In the case of AGTTCGCG, the “PBM E-score of 8-mer” value was 0.296 ± 0.038.
Consider GCGGAGAA, for which the “PBM E-score of 8-mer” value was found to be 0.059 ± 0.053.
For the sequence GAGGTGCC, the “PBM E-score of 8-mer” value stood at 0.379 ± 0.019.
To ATGTGACA belongs 0.409 ± 0.0051; to AACTGGTG, 0.188 ± 0.02; to ATACAGGG, -0.276 ± 0.015.
Take ACCAACAC: the “PBM E-score of 8-mer” value was 0.273 ± 0.0089.
To AACACCGA belongs 0.228 ± 0.03.
For AGGCCTAT, the “PBM E-score of 8-mer” value was -0.196 ± 0.034.
To AACCACGG belongs 0.0188 ± 0.11; to AGGTGGCC, 0.075 ± 0.0048.
As to AACACCAG, the “PBM E-score of 8-mer” value was 0.317 ± 0.028.
ATGATCAC: the “PBM E-score of 8-mer” value came out at 0.1861 ± 0.0015.
Regarding GTATGCAC, the “PBM E-score of 8-mer” value is 0.0616 ± 0.043.
With CCTAGCAC, the “PBM E-score of 8-mer” value is 0.257 ± 0.016.
With CACCTAGG, the “PBM E-score of 8-mer” value turned out to be 0.392 ± 0.012.
For the sequence ATGCTAAC, the “PBM E-score of 8-mer” value is 0.0372 ± 0.018.
The same measure for CTTTCTAA: -0.187 ± 0.023; for AAAAGGTG: 0.41 ± 0.0094.
CTTAACAC: the “PBM E-score of 8-mer” value was 0.429 ± 0.017.
For the sequence CCGAACGC, the “PBM E-score of 8-mer” value worked out at -0.0118 ± 0.08.
For the sequence CCAGTTGA, the “PBM E-score of 8-mer” value is 0.0132 ± 0.086.
In the case of CTAGCACA, the “PBM E-score of 8-mer” value was 0.271 ± 0.018.
Regarding ACACTTTG, the “PBM E-score of 8-mer” value stood at 0.379 ± 0.005.
For the sequence AACCTTTC, the “PBM E-score of 8-mer” value worked out at -0.0391 ± 0.099.
On to ACGTGGGC, for which the “PBM E-score of 8-mer” value was -0.0975 ± 0.06.
As to ATCGCGAT, the “PBM E-score of 8-mer” value came to 0.364 ± 0.011.
For the sequence AGGGTGCC, the “PBM E-score of 8-mer” value is 0.267 ± 0.013.
To AACCTCAG belongs -0.244 ± 0.045.
The same measure for AAGCGATA: 0.2613 ± 0.002; for ACAGTGTC: 0.213 ± 0.0024.
With AGTTTGAC, the “PBM E-score of 8-mer” value was 0.143 ± 0.018.
With AGATCACA, the “PBM E-score of 8-mer” value is 0.342 ± 0.02.
Take ATAAGTCA: the “PBM E-score of 8-mer” value worked out at -0.102 ± 0.017.
In the case of CATAACAC, the “PBM E-score of 8-mer” value was found to be 0.405 ± 0.028.
AGTAGAAT: the “PBM E-score of 8-mer” value turned out to be -0.219 ± 0.017.
In the case of CGCGCAAC, the “PBM E-score of 8-mer” value stood at 0.173 ± 0.066.
To CGTGACAA belongs 0.364 ± 0.0037; to AAAGTGTA, 0.112 ± 0.073; to GTCACAGA, 0.0552 ± 0.0087.
Turning to ACAATAGA, the “PBM E-score of 8-mer” value is -0.149 ± 0.042.
As for AAGTGTCA, the “PBM E-score of 8-mer” value was determined as 0.46288 ± 2.8e-05.
TGCATTAA: the “PBM E-score of 8-mer” value turned out to be 0.022 ± 0.05.
Turning to AGCATAAT, the “PBM E-score of 8-mer” value was found to be -0.177 ± 0.0018.
Turning to AGTGCGTA, the “PBM E-score of 8-mer” value turned out to be 0.0849 ± 0.013.
The same measure for GCAGCGAA: 0.104 ± 0.068.
The same measure for ATGTCACG: 0.204 ± 0.017; for GAAGTAAA: -0.281 ± 0.027.
With AGCCTCAC, the “PBM E-score of 8-mer” value is 0.178 ± 0.015.
In the case of AACAATGA, the “PBM E-score of 8-mer” value was determined as 0.0839 ± 0.096.
The same measure for GATTCACC: -0.0546 ± 0.0018; for AATAGGTC: -0.154 ± 0.017; for GACCTTCA: -0.0627 ± 0.081.
For GCGCGCCA, the “PBM E-score of 8-mer” value is 0.133 ± 0.087.
As to AGCTATTG, the “PBM E-score of 8-mer” value came to -0.0351 ± 0.028.
As to ATCGCGCG, the “PBM E-score of 8-mer” value came to 0.337 ± 0.004.
To CTCAGCAC belongs 0.171 ± 0.0069.
In the case of CTTTCAGC, the “PBM E-score of 8-mer” value came out at -0.162 ± 0.032.
With AGTAGCGC, the “PBM E-score of 8-mer” value was found to be 0.224 ± 0.014.
The same measure for GACCTTCC: -0.00679 ± 0.036; for GTCGCGAA: 0.372 ± 0.025.
To ACACCCGA belongs 0.41 ± 0.0072; to GAGCCTGC, -0.0257 ± 0.039; to CACGTGAC, 0.286 ± 0.042.
With CATCTCTA, the “PBM E-score of 8-mer” value came out at -0.0506 ± 0.074.
CGTGCAAA: the “PBM E-score of 8-mer” value stood at 0.146 ± 0.024.
For CGGCGCTA, the “PBM E-score of 8-mer” value is 0.152 ± 0.019.
ATTGTGAA: the “PBM E-score of 8-mer” value was 0.317 ± 0.067.
Consider ACGTGTCT, for which the “PBM E-score of 8-mer” value was 0.204 ± 0.034.
The same measure for AGTTGTTA: 0.369 ± 0.04.
Consider ACAGTCCG, for which the “PBM E-score of 8-mer” value is 0.00019 ± 0.0047.
CACATTCA: the “PBM E-score of 8-mer” value turned out to be 0.21 ± 0.041.
To GACAACAA belongs 0.215 ± 0.015.
